Several values for one entry are separate records, joined by “and”; a condition that tells them apart may be missing. Identical values can stand only once. Hit rate of the full screen: of about 310,000 compounds, about 1,200 (0.39%) were called active. How the calls were made is not given here. Only a sample is shown. Measured potencies and affinities stand elsewhere.
Biological target: Large T antigen (Simian virus 40) (UniProt P03070)
Assay: TAg ATPase/helicase activity blockers – biochemical (AID 1903)
Settings: SV40 large T antigen ATPase/helicase inhibition assay; at 20 µM; stronger effect = higher value

Large T antigen (Simian virus 40), sequence (P03070 whole entry, looked up): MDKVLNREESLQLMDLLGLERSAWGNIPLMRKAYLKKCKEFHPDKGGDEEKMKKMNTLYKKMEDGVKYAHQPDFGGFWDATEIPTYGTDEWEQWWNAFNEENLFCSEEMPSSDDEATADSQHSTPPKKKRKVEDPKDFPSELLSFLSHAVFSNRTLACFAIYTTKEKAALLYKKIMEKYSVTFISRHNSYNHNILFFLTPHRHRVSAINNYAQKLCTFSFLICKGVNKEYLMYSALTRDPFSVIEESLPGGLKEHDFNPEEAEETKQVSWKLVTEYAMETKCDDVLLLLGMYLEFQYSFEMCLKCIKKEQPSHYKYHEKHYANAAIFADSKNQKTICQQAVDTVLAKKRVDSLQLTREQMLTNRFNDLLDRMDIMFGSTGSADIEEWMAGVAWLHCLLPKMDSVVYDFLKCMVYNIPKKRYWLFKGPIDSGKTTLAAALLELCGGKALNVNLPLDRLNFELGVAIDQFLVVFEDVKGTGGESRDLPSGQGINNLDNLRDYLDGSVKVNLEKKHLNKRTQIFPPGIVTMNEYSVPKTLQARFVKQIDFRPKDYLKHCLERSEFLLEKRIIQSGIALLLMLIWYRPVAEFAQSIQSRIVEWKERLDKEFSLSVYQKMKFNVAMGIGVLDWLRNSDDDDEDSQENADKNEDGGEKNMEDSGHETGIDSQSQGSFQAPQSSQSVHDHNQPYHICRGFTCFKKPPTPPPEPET

inhibition, inactive:
CN(CC(=O)Nc1ccc(Cl)c(C(F)(F)F)c1)C(=O)C1CCC1 17.7%
Cc1ccc(N=Cc2sccc2C)cc1C 3.36%
Cc1ccsc1/C=N/N=C/c1sccc1C -8.78%
Cn1c(N)c(S(=O)(=O)N2CCCC2)c(=O)n(C)c1=O 8.94%
CCOc1ccccc1NC(=O)C1CCN(c2ccc(S(=O)(=O)N3CCCC3)cc2)CC1 5.71%
NC(=O)c1cc2cc(Br)ccc2oc1=NCc1ccccc1 -0.91%
CC(=NCc1ccccc1)C1=C(O)COC1=O 5.76%
O=C(CCSc1ccc(Cl)cc1)N1CCN(c2ncccn2)CC1 0.35%
CCn1cc(CN2CCC(C(=O)Nc3ccc(Oc4ccccc4F)cc3)CC2)c(C)n1 10.4%
COc1ccc2c(COC(=O)CCS(=O)(=O)c3ccc(C)cc3)cc(=O)oc2c1 6.52%
CCCC(=O)Oc1ccc2c(C)cc(=O)oc2c1 18.6%
COc1cc(C(C)=O)ccc1OCC(O)CN1CCN(c2c(C)cccc2C)CC1 (centres undefined) -5.73%
OCCOc1ccc(C2=NCCO2)cc1 -2.82%
CCN1CCN(CC(=O)Nc2ccc3c(c2)OCO3)C(=O)C1=O 3.32%
CCN(CC)c1ccc(Nc2cc3n(c(=O)n2)CCc2cc(OC)c(OC)cc2-3)cc1 31.5%
COc1ccc(Nc2cc3n(c(=O)n2)CCc2cc(OC)c(OC)cc2-3)cc1 10.4%
CCOc1ccc(N2C(=O)/C(=C/c3ccccn3)SC2=S)cc1 9.29%
COc1ccc(N2CCN(C(=O)CCc3ccc(S(=O)(=O)NC(C)C)cc3)CC2)cc1 11.6%
CC(C)CC(=O)Nc1ccnn1C1CCN(C(=O)c2ccc(F)cc2Cl)CC1 0.42%
O=C(NNC(=O)c1ccco1)c1ccc(NS(=O)(=O)c2cccs2)cc1 9.88%
COc1ccc(NC(=O)c2sc(SCc3ccccc3)nc2N)cc1 1.41%
COc1ccc(NC(=O)c2sc(SC)nc2N)cc1 3.33%
CC(=O)Nc1ccc2nc(CN3CCN(CC=C(C)C)C(CCO)C3)ccc2c1 (centres undefined) 5.4%
COc1ccc(C(=O)NNC(=O)C(=O)NC(C)c2ccccc2)cc1OC (centres undefined) -0.06%
O=C(O)c1ccc2c(c1)C(c1ccccc1)OC2=O (centres undefined) 11%
COc1ccccc1CC(=O)Nc1ccc(-c2nnc(-c3ccco3)o2)cc1 5.22%
CCOc1ccc(CCNC(=O)c2cccc(S(=O)(=O)N3CCCC3)c2)cc1OCC 2.19%
COc1ccc2c(c1)oc(=O)c1ccccc12 2.39%
COc1ccc2c(c1)c(=O)oc1cc(O)ccc12 10.3%
O=c1cc(O)c2ccc(O)cc2o1 4.04%
Cc1cc(=O)oc2cc(O)ccc12 17.8%
Clc1ccccc1N1CCN(Cc2c[nH]c3ccccc23)CC1 1.73%
O=C(Cn1nnc(-c2ccccc2)n1)Nc1ccccc1N1CCOCC1 -3.12%
COC(=O)c1ccc2c(c1)C(C)(C)C(/C=C/c1ccccc1O)=[N+]2C 21.7%
C[N+]1=C(/C=C/Nc2ccccc2Cl)C(C)(C)c2ccccc21 21.8%
O=C(NC1CCCCC1)c1sc(=S)n2c1[nH]c(=O)c1ccccc12 6.27%
O=C(NCc1ccco1)c1sc(=S)n2c1[nH]c(=O)c1ccccc12 23.2%
Cc1ccc(N(C(=O)c2csnn2)C(C(=O)NC2CCCCC2)c2ccccn2)cc1C (centres undefined) 4.41%
[O-][n+]1c2ccccc2cc2ccccc21 3.6%
CCCCCCCCCC[n+]1cccc2c3ccccc3ccc21 23.8%
CCCCC[n+]1cccc2c3ccccc3ccc21 5.51%
Cc1ccc2ccccc2[n+]1CCCS(=O)(=O)[O-] 5.88%
CN(C)C(=O)c1ccc(-c2nnc(NCc3ccccc3)c3ccccc23)cc1 17.7%
CCOC(=O)c1c(S(=O)(=O)NCC(=O)Nc2ccc(F)cc2)c(C)n(C)c1C 2.6%
CCOc1ccccc1NC(=O)Cn1c(=O)c(OCC)nc2cnccc21 13.5%
COc1ccc(Br)cc1C1CC(=O)N2CN(Cc3ccccc3)CSC2=C1C#N (centres undefined) 35% and 18.8%
COc1ccc2ccccc2c1C1CC(=O)N2CN(C)CSC2=C1C#N (centres undefined) 28.9%
COc1ccc(C2CC(=O)N3CN(c4ccccc4F)CSC3=C2C#N)cc1OC (centres undefined) 51.3%
CN1CSC2=C(C#N)C(c3cccc(OCc4ccccc4)c3)CC(=O)N2C1 (centres undefined) 43.1%
Cc1cccc(C(=O)N2CC3(C)CC2CC(C)(C)C3)c1 (centres undefined) 3.07%
O=C(c1cccc([N+](=O)[O-])c1)c1ccc2c(c1)OCCOCCOCCOCCO2 7.91%
Cc1cccc(N2CCN(C(=O)CCCn3c(=O)c4cccn4c4cccnc43)CC2)c1C 9.66%
CCN1CCN(C(=O)C2=CC(c3ccc(C)cc3)=NS(=O)(=O)N2C)CC1 16.5%
CCN1C(=O)N[C@@H](CCc2ccccc2)[C@@H](C(=O)OC)[C@H]1C 23.2%
COc1cccc(NC(=O)CSCC(=O)Nc2ccccc2)c1 13.8%
O=C(CN1CCCCC1)Nc1ccc(N2CCCCCC2)cc1 31.6%
CCC(=O)Nc1ccc(N2CCCCC2)cc1 34.9%
CC(=O)Nc1ccc(N2CCCC2)cc1 0.723%
CC(=O)Nc1ccc(N2CCN(C(C)=O)CC2)cc1 27.6%
CNC(=O)C12CC3CC(CC(Cl)(C3)C1)C2 11.2%
O=C(CC(C(=O)O)c1cccc(Br)c1)c1ccc(Cl)cc1 (centres undefined) 9.51%
N#Cc1cccc2cnccc12 7.69%
Nc1cccc2cnccc12 3.43%
O=C(CSc1ccc(-c2ccccc2)nn1)c1cccs1 3.38%

Reference: PubChem BioAssay AID1903 (Southern Research Specialized Biocontainment Screening …, 2009)
